Data on 42 compounds can be found in PubChem BioAssay (NCI).

This assay has as its system HL-60(TB) leukemia. The assay can be described thus: NCI-60 one-dose screen, 48 h (100 = growth as untreated, 0 = no growth, -100 = all killed). The settings on record: 10 µM unless noted.

The panel holds about 83,000 compounds, 20% with a hit somewhere; the sample as a whole holds those more often.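 In brief: 96-well plates, 48 h treatment, single concentration, percent growth endpoint.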 A number with no mark means an inactive call. Calls of active or inactive are those of the source. Rule for the calls: active = growth percent below 10; inactive = the rest.

As to `Cn1c(NCCc2ccc(O)c(O)c2)nc2c1c(=O)n(Cc1ccc(Br)cc1)c(=O)n2C`, the growth is 2.61% (active). In the case of `Oc1cccc2oc(=S)[nH]c12` it was 121%.

Take `COc1ccc(Oc2[nH]n(C3=Nc4ccccc4Sc4ccccc43)c(=O)c2C#N)cc1`: the growth is 112%. `CCOC(=O)c1ccc(NC(C)=O)o1`: the growth was 80.6%. `CC/C=C(\C)C(CCC)(CN=O)C(=O)OCC` (configuration not stated): the growth was 110%.

`O=C(Nc1ccccc1)Nc1ncnc2c1ncn2-c1ccccc1`: the growth is 100%. In the case of `CCOC(=O)C1=CCC(n2cc(C)c(=O)[nH]c2=O)O1` (configuration not stated) it was 89.8%. For `CN1CCN(CC(O)COc2c(Br)c(Br)c(Br)c3c2OC(C)(C)C3)CC1` (configuration not stated), the growth is 35.5%.

For the compound `O=C(O)c1ccc2cccnc2c1O`, the growth is -20.5% (active). In the case of `CCN(CC)CCCC(C)Nc1ccnc2c(OC)cccc12` (configuration not stated) it was 52.6%; in that of `C/C(=N\NC(=O)C(C)SC(C)C(=O)N/N=C(\C)c1cccnc1)c1cccnc1` (configuration not stated), 77.1%. For `Cc1ccc[n+](CC(=O)c2cccc3ccccc23)c1` the value was 96.9%. For `COc1cccc(-c2nc(-c3ccc(NC(=O)OC(C)C)cc3)[nH]c2-c2ccnc(Br)c2)c1`, the growth is -39.9% (active). With `COc1c(B(O)O)cccc1-c1nc2ccc3[nH]ncc3c2c2c1CCCC2`, the growth is -28.1% (active).

In the case of `COc1ccc(C2=NN(C(=O)COc3ccc(Cl)cc3)C(O)(c3cc(F)c(Cl)cc3Cl)C2)cc1OC` (configuration not stated), the growth is -42.2% (active). For `O=C(COc1ccc(/C=C2\Cc3ccccc3C2=O)cc1)c1ccc(Cl)cc1` the value was 118%; for `COc1ccc(/C=C2\Cc3c(Br)cccc3C2=O)c(OC)c1`, 89.2%; for `CCOC(=O)CC/C(C)=N\Nc1ccc([N+](=O)[O-])cc1`, 26.4%. In the case of `O=C(c1cnn2c1NC(c1ccc(F)cc1)C2)N1CCCCC1` (configuration not stated) it was 99.7%; in that of `CC[N+](CC)=c1sc2c(s1)C(c1ccc(Cl)cc1)Oc1ccc(Cl)cc1-2` (configuration not stated), -34.3% (active).

For `CCOC(=O)C(C#N)C1CCCCC1` (configuration not stated), the growth was 67.5%. In the case of `CC(=O)OC1Oc2cc(C)c(C)cc2-c2oc(=O)c(-c3ccc(F)cc3)cc21` (configuration not stated), the growth was 12.5%. Regarding `S=c1ssnc1-c1cc2ccccc2o1`, the growth is 78%. For `OCc1cccc2ccccc12` the value was 93.5%; for `Cc1ccc(S(=O)(=O)OCCCOS(=O)(=O)c2ccc(C)cc2)cc1`, 54.4%; for `Oc1c(CN2CCCC2)cc(COCc2ccccc2)c2cccnc12`, 10.6%. In the case of `N=C(N)c1ccc(-c2ccc(-c3ccc(F)cc3)s2)nc1`, the growth is -28% (active). As for `CC(C)(C)n1cc(-c2ccnc(NCCCNS(=O)(=O)c3ccc(C(F)(F)F)cc3)c2)c(-c2cccc(F)c2)n1`, the growth is 94.6%. For the compound `CN1CCN(c2ccc(NC(=O)c3cncnc3Nc3ccc(OCc4cccc(F)c4)c(Cl)c3)cc2)CC1`, the growth is 66.9%. In the case of `Nc1ccc([N+](=O)[O-])cc1N=C/C=C/c1ccccc1` it was 9.14% (active); in that of `O=C(/C=C1\C(=O)N(Cc2ccc([N+](=O)[O-])cc2)c2ccccc21)c1ccc(OCCN2CCCCC2)cc1`, -50.6% (active); in that of `COc1cc(/C=C2\CN(S(=O)(=O)c3ccccc3)C/C(=C\c3cc(CN4CCCCC4)c(O)c(OC)c3)C2=O)cc(CN2CCCCC2)c1O`, -37.6% (active). In the case of `COc1ccc(-c2nn(-c3cccc(Cl)c3)cc2-c2c(C#N)c(=O)n3[nH]c(-c4ccc(C)cc4)nc3c2C#N)cc1` it was 61.7%; in that of `O=C(c1ccc(N2CCOCC2)cc1[N+](=O)[O-])N1CCOCC1`, 133%; in that of `CN=c1ccc2nc3ccc(N)cc3sc-2c1`, -27.1% (active). Take `COc1ccc(-c2nn(-c3ccc(NC(=O)Nc4ccc(Cl)c(C(F)(F)F)c4)cc3)cc2-c2ccncc2)cc1Cl`: the growth was -11.9% (active).

With `c1ccn2nnnc2c1`, the growth was 116%. In the case of `OC(CCC(O)(c1ccccc1)c1ccccc1)(c1ccccc1)c1ccccc1` it was -21.7% (active). For `O=C(NOC(=O)c1ccccc1)c1ccccc1` the value was 87.1%; for `CC(=O)OC[C@]12CC[C@H]3[C@@H](C[C@H]4O[C@]45CC=CC(=O)[C@]35C)[C@]1(O)CC[C@@]2(O)[C@@](C)(O)C1CC(C)=C(C)C(=O)O1` (some centres not stated), -11.8% (active). Consider `CCOC(=O)CC(C)=N`, for which the growth is 93.9%. For `O=C(O)/C=C\C(=O)Nc1cccc2ccccc12` the value was 56.7%.
